Source: PubChem BioAssay (Broad Institute)
Tcruzi prolif: T. cruzi proliferation inhibition | T. cruzi beta-gal in NIH3T3, GalScreen luminescence, 90 h | inhibition, % at 8.34 µM | 77,000 tested, 5.9% active;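 active = mean inhibition above about 93%, with at least 55% of replicates each passing it, limit read from the data, passing the limit was not always enough; inconclusive = only one of those two conditions holds; inactive = neither condition holds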
Pf Dd2 inh: inhibitors of Plasmodium falciparum Dd2 growth; 94,000 tested, 2.3% active; P. falciparum Dd2 growth, SYBR Green, 72 h; hits give low values; AID 1159554; activity change, % at 10 µM; in the data active = activity change below about -80%; inconclusive = no clear call, values can overlap the other calls
C diff HTS: blocks growth of Clostridium difficile. Clostridium difficile clinical isolate growth, OD600, 24 h; hits give low values. growth activity, negative = inhibition, % at 16 µg/mL (by protocol). 86,000 tested, 0.25% active;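 active = mean growth activity at or below -80% and every replicate also at or below -80%; inconclusive = mean at or below -80% but some replicate above -80%; inactive = mean growth activity above -80%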;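 also: 0% = DMSO wells and -100% = levofloxacin 16 µg/mL wells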
* hit, by the source's call; u = inconclusive; x = no result shown. This is a sample that favours compounds with a hit; in the whole collection about 6.8% have one here.

SMILES	Tcruzi prolif	Pf Dd2 inh	C diff HTS
COc1ccc(NC(=O)Nc2cccc3c2O[C@H](CN(C)Cc2ccc(-c4ccccc4)cc2)[C@@H](C)CN([C@@H](C)CO)C3=O)cc1	x	-86*	-2
C[C@H](CO)N1C[C@H](C)[C@H](CN(C)Cc2cccc(C(F)(F)F)c2)OCc2ccccc2-c2c(n(C)c3ccccc23)C1=O	x	-83*	7
C[C@@H]1CN([C@@H](C)CO)S(=O)(=O)c2ccc(C#CC3CC3)cc2O[C@@H]1CN(C)CC1CCOCC1	58	-14	2
COc1ccc2c3c([nH]c2c1)[C@H](CO)N(Cc1ccc(F)cc1)CC31CN(C(=O)NC(C)C)C1	x	22	x
COc1ccc(NC(=O)N(C)C[C@@H]2OCCCC[C@@H](C)Oc3ccc(NC(=O)Nc4ccc(C(F)(F)F)cc4)cc3C(=O)N([C@H](C)CO)C[C@H]2C)cc1	28	15	4
C[C@H]1CN([C@@H](C)CO)C(=O)c2cc(NC(=O)Cc3cn(C)c4ccccc34)ccc2O[C@H]1CN(C)S(C)(=O)=O	17	2	-1
Cc1ccc(S(=O)(=O)N2CC[C@@H]3[C@@H](CO)N(C)c4ccc(-c5ccccc5F)cc4[C@@H]32)cc1	75	29	20
CCCNC(=O)c1cc2c(c(-c3cccc(-c4cc5ccccc5o4)c3)n1)[C@H](CCO)N(C(=O)NC(C)C)C2	x	-93*	3
O=C(C[C@H]1CC[C@@H](NC(=O)Cc2ccccn2)[C@@H](CO)O1)NCCCN1CCOCC1	x	10	0
COc1ccc(S(=O)(=O)Nc2ccc3c(c2)C(=O)N([C@H](C)CO)C[C@H](C)[C@H](CN(C)Cc2ccc(Cl)c(Cl)c2)OCCCC[C@H](C)O3)cc1	x	-59	15
C[C@H]1CN([C@@H](C)CO)S(=O)(=O)c2ccc(C#Cc3ccccc3)cc2O[C@H]1CN(C)C(=O)C1CC1	74	-88*	-4
Fc1cccc(-c2ccc(C3[C@@H]4CN(Cc5ccccc5F)C[C@H]3N4)cc2)c1 (stereo not given in full)	x	-33	-101*
COc1ccc(S(=O)(=O)Nc2ccc3c(c2)C(=O)N([C@H](C)CO)C[C@@H](C)[C@H](CN(C)S(=O)(=O)c2ccc(C)cc2)OCCCC[C@@H](C)O3)cc1	x	-61	x
O=C(Nc1cccc(F)c1)N1CC(=O)N2[C@H](CO)[C@H](c3ccc(C#CC4CC4)cc3)[C@H]2C1	x	2	-14
C[C@H]1CN([C@@H](C)CO)C(=O)c2ccccc2-c2ccccc2CO[C@@H]1CN(C)Cc1ccc(Cl)c(Cl)c1	x	-85*	67
O=C(C[C@@H]1C=C[C@H](NC(=O)c2cccnc2)[C@H](CO)O1)NCCN1CCCCC1	-46	31	-1
C[C@@H]1CN([C@@H](C)CO)C(=O)c2cccc(NC(=O)Nc3ccc(F)cc3)c2O[C@@H]1CN(C)Cc1ccc(-c2ccccc2)cc1	92	-66	-93*
CCCC#Cc1cnc2c(c1)C(=O)N([C@H](C)CO)C[C@H](C)[C@@H](CN(C)C(=O)Cc1ccncc1)O2	-11	-37	-4
O=C(C[C@H]1CC[C@@H](NC(=O)C2CCC2)[C@H](CO)O1)NC1CCCCC1	x	x	2
C[C@@H]1CN([C@H](C)CO)C(=O)c2cc(C#CC3CCCCC3)cnc2O[C@@H]1CN(C)S(C)(=O)=O	96	-12	-13
C[C@H](CO)N1C[C@H](C)[C@@H](CN(C)C(=O)Cc2ccccc2)Oc2cc(C#CC3CCCC3)ccc2S1(=O)=O	x	-25	-1
O=C(NCC[C@@H]1CC[C@H](NC(=O)C2CCCC2)[C@@H](CO)O1)Nc1ccc(Cl)cc1	x	-11	1
CO[C@@H]1CN(C)C(=O)c2ccc(NC(=O)C3CC3)cc2OC[C@@H](C)N(C(=O)Cc2ccccn2)C[C@@H]1C	15	21	x
CCCN(C)C[C@H]1Oc2cc(C#Cc3cccnc3)ccc2S(=O)(=O)N([C@H](C)CO)C[C@@H]1C	89	-82*	-8
CCCN(C)C[C@H]1Oc2cc(-c3ccncc3)ccc2S(=O)(=O)N([C@H](C)CO)C[C@H]1C	x	-75	1
SMILES	Tcruzi prolif	Pf Dd2 inh	C diff HTS
N#C[C@H]1[C@@H](c2ccc(C#Cc3ccccc3F)cc2)[C@H](CO)N1C(=O)c1cccnc1	68	-49	-26
COc1ccc2c3c(n(C)c2c1)[C@H](CO)N(C(=O)Nc1ccc(F)cc1)CC31CCN(S(=O)(=O)c2cccc(F)c2)CC1	x	-88*	-3
CCC(=O)N1CCCCN2[C@@H](CO)[C@@H](c3ccc(C#CCOC)cc3)[C@@H]2C1	31	6	-2
C[C@H](CO)N1C[C@H](C)[C@H](CN(C)C(=O)Nc2ccc(F)cc2)Oc2ccc(NC(=O)Nc3ccccc3)cc2C1=O	x	-10	-5
COc1ccc(S(=O)(=O)N(C)C[C@H]2OCCCC[C@@H](C)Oc3ccc(NC(=O)c4ccccc4)cc3C(=O)N([C@@H](C)CO)C[C@@H]2C)cc1	91	-83*	17
CCCNC(=O)N1CC2(C1)CN(C(C)=O)[C@H](CO)c1[nH]c3cc(OC)ccc3c12	x	-56	-7
COc1ccccc1-c1ccc2n(c1=O)C[C@@H]1[C@@H](CO)[C@H](C(=O)Nc3nccs3)N(C)[C@H]21	x	19	-2
CCC(=O)N1CC2(C1)CN(Cc1cc(F)ccc1F)[C@H](CO)c1[nH]c3cc(OC)ccc3c12	x	-90*	3
COc1ccc(S(=O)(=O)N(C)C[C@@H]2OCc3ccccc3-c3c(n(C)c4ccccc34)C(=O)N([C@H](C)CO)C[C@H]2C)cc1	89	-78	x
COc1ccc2c3c(n(C)c2c1)[C@@H](CO)N(C(=O)C1CCC1)CC31CCN(Cc2cccc(F)c2)CC1	x	-72	-3
COc1ccc(S(=O)(=O)Nc2ccc3c(c2)C(=O)N([C@H](C)CO)C[C@@H](C)[C@@H](CN(C)Cc2ccc(Cl)c(Cl)c2)O3)cc1	72	16	8
C[C@@H]1CN([C@H](C)CO)C(=O)c2cccc(NC(=O)c3ccc(-c4nccs4)cc3)c2O[C@@H]1CN(C)Cc1ccc(C(=O)Nc2ccccc2N)cc1	90	-91*	1
COCC(=O)NC[C@@H]1CC[C@@H]2[C@@H](CN2S(=O)(=O)c2ccccc2[N+](=O)[O-])O1	x	1	-5
COc1ccc(CN(C)C[C@@H]2OCCCC[C@H](C)Oc3ccc(NC(=O)Nc4ccc(C(F)(F)F)cc4)cc3C(=O)N([C@@H](C)CO)C[C@@H]2C)cc1	96	-87*	-15
COc1ccccc1NC(=O)N(C)C[C@@H]1OCc2ccccc2-c2ccccc2C(=O)N([C@@H](C)CO)C[C@H]1C	44	-86*	-4
COc1ccc2c3c([nH]c2c1)[C@@H](CO)N(CC1CC1)CC31CN(C(=O)c2ccc(F)cc2)C1	x	-55	-5
C[C@H]1CN([C@@H](C)CO)C(=O)c2cc(C#Cc3cccc(F)c3)cnc2O[C@H]1CN(C)C(=O)C1CC1	69	-23	3
CC(C)C#Cc1ccc2c(c1)O[C@H](CN(C)C(=O)Cc1ccccn1)[C@@H](C)CN([C@H](C)CO)S2(=O)=O	48	-37	6
CCCC(=O)N1CC2(CN(C(=O)C3CCC3)C2)c2c(n(C)c3cc(OC)ccc23)[C@@H]1CO	x	-12	-1
